High-throughput results (PubChem)
MBD2 inh: inhibitors of human MBD2 binding to methylated oligonucleotide; Q9UBB5; inhibition, % at 4.4 µM; TR-FRET; 370,000 tested, 0.31% active; AID 686964; in the data active = inhibition above about 13%
DNMT1 block: inhibitors of human DNMT1; AID 588458; DNMT1 molecular beacon, Hinp1I cleavage, fluorescence; P26358; inhibition (reported as % activation of signal), % at 10 µM; 360,000 tested, 0.83% active; in the data active = inhibition above about 50%
Target sequence (P26358 504-1616 limits assumed): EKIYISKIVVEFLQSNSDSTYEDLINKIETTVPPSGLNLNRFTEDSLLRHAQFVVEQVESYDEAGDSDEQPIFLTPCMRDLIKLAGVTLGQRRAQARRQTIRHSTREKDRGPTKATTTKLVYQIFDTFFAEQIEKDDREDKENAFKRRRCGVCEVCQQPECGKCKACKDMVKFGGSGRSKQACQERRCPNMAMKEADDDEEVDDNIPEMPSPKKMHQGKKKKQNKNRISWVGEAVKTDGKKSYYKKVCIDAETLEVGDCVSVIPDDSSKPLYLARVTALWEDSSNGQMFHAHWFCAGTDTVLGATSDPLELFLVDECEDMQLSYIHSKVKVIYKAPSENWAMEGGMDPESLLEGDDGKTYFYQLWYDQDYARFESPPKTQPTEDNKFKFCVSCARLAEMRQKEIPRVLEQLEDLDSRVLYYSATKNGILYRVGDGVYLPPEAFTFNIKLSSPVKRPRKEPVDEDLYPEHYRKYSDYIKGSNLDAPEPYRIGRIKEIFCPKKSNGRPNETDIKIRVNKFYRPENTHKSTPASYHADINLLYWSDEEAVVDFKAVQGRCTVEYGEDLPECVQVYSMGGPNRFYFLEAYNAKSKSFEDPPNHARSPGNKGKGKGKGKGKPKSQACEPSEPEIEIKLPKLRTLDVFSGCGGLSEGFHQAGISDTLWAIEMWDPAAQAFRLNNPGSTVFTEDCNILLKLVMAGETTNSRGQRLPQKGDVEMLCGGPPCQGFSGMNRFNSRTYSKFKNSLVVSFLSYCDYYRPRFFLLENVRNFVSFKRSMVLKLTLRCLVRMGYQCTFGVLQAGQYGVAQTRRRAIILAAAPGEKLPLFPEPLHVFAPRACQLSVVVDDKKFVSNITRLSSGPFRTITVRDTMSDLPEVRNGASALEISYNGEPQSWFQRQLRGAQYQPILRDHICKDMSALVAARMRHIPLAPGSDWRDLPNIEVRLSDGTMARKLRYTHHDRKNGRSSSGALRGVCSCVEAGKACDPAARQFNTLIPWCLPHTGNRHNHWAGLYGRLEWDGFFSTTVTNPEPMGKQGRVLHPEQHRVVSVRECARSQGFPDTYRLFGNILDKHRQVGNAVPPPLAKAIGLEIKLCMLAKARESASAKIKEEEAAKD
PG9 Ab binder: PG9 antibody binding by small molecule | TR-FRET gp120-PG9 antibody binding | inhibition, % at 6.7 µM | 360,000 tested, 0.43% active; in the data active = inhibition above about 8.5%
LEDGF integ inh: blocks HIV-1 LEDGF/p75-dependent DNA integration. TR-FRET IN-LEDGF/p75 DNA integration, Eu/Cy5. inhibition, % at 3.7 µM. 370,000 tested, 0.64% active. AID 743269;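 active = inhibition above the screen-wide mean plus 3 SD, cut at about 13% in these data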;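 also: signal is the Cy5 over europium emission ratio at 671 and 618 nm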
rCAG RNA binder: binds r(CAG) RNA repeats. r(CAG) RNA repeat, TO-PRO-1 dye displacement fluorescence. inhibition, % at 3 µM. 370,000 tested, 1.3% active;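 active = inhibition above the plate cutoff, the mean of all test compounds on that plate plus 3 SD, cut at about 35% in these data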;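 also: higher means more dye released from RNA so lower well fluorescence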
UHRF1 MBD2 ctr: UHRF1 methyl-DNA binding inhibition | Q96T88 | 370,000 tested, 0.75% active | UHRF1 binding to methylated oligo, TR-FRET | AID 687016 | inhibition, % at 4.4 µM; in the data active = inhibition above about 21%;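 also: UHRF1 SRA domain binding a hemimethylated CpG hairpin DNA probe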
DNMT1 interf DR: beacon fluorescence artifact, dose response counter-screen. shares compounds with DNMT1 block. molecular beacon fluorescence, spectral interference counter-screen. IC50, µM. 200 tested, under 10 active. AID 602382; call rule not given here
DNMT1 confirm: confirmation of human DNMT1 inhibitors; shares compounds with DNMT1 block; DNMT1 molecular beacon HinP1I cleavage, fluorescence; inhibition, % at 10 µM; 2,300 tested, 8% active; AID 602385;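 active = average inhibition of at least 30% in the single-concentration confirmation test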
DNMT1 interf: counter-screen for DNMT1 inhibitors: spectral interference. DNMT1 molecular beacon spectral interference counterscreen, fluorescence 485/520. AID 602387. activation (fluorescence interference), % at 10 µM. shares compounds with DNMT1 block. 2,300 tested, 1% active;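 active = activation of at least 30% at 10 µM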;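 also: DNMT1 catalytic domain with a HinP1I cleavage step and a FAM/dabcyl DNA beacon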
Numbers stand for hits; 0 = inactive; - = no result shown. Sampled rows, rich in hits. Any-hit rate of the full collection: about 3.5%.

SMILES	MBD2 inh	DNMT1 block	PG9 Ab binder	LEDGF integ inh	rCAG RNA binder	UHRF1 MBD2 ctr	DNMT1 confirm	DNMT1 interf	others
C=CC[C@@H](CC(=O)N[C@@H](CO)Cc1ccccc1)C(=O)NC[C@@H](OC(=O)[C@@H](CC=C)CC(=O)OC(C)(C)C)c1ccccc1	0	57	0	0	0	0	0	0
Cc1nnc(SCC(=O)NC(=O)Nc2ccc3c(c2)OCCO3)s1	0	0	0	0	0	0	-	-
CCCCNc1c(-c2ccc(OC)c(SC(C)CC)c2)nc2ccc(Cl)cn12 (stereo not given)	0	0	0	0	0	0	-	-
Cc1cc(NC(=O)CSc2cn(CCNC(=O)c3ccccc3)c3ccccc23)no1	-	71.8	-	-	-	-	0	0
Cc1ccc(-c2nc3ccccc3s2)cc1NC(=S)NC(=O)/C=C/c1ccco1	0	54	0	0	0	0	0	0
CC(=O)c1ccc(NC(=O)c2ccc(N3C(=O)c4cccnc4C3=O)cc2)cc1	0	0	0	0	0	0	-	-
Cn1c(=O)c2[nH]c(C3CC4CCC3C4)nc2n(C)c1=O (stereo not given)	0	0	0	0	0	0	-	-
COc1ccccc1-c1csc(-n2ncc(C#N)c2N)n1	0	76.5	0	0	0	0	0	0
COC(=O)CSc1nc(N)c(C#N)c(-c2ccc(O)cc2)c1C#N	0	0	0	0	0	0	-	-
O=C1c2cccc3c(O)ccc(c23)C(=O)N1Cc1ccco1	0	95	0	0	0	0	133	116
C=C1CC2(OC1=O)c1ccccc1CCc1ccccc12	0	0	0	0	0	0	-	-
CCCCCCCCC(=O)c1c(OC)oc(C=O)cc1=O	0	98	0	0	0	0	38	0	DNMT1 interf DR=0
CCCC(=O)C1=C(O)C(C(=O)OC)C(C)(C)CC1=NC(C)(C)C (stereo not given)	0	0	0	0	0	0	-	-
Cc1nc(SCc2cccc(C(=O)O)c2)nc2c1CCCC2	0	0	0	0	0	0	-	-
O=C(O)/C(=C\c1cccc(F)c1)c1ccc(S(=O)(=O)N2CCCC2)s1	0	0	0	0	0	0	-	-
O=C1c2sccc2-c2cccc3cccc1c23	0	66	0	0	0	0	65	0	DNMT1 interf DR=0
O=c1c(Cl)c(N/N=C/c2ccc(Br)cc2)cnn1-c1ccccc1	0	90	0	0	0	0	0	0
CC(C)(C)NC(=O)CSc1nsc(SCC(=O)NC(C)(C)C)c1C#N	0	0	0	0	0	0	-	-
O=C(C1=C(O)C(=O)N(Cc2ccco2)C1c1cccc(O)c1)c1ccco1 (stereo not given)	0	80.9	0	0	0	0	0	0
CCC(NC(=O)c1cccc(Cn2nc(C)c([N+](=O)[O-])c2C)c1)c1ccc(C(C)C)cc1 (stereo not given)	0	54.8	0	0	0	0	0	0
O=C(c1cccc(C(F)(F)F)c1)N1CCOc2ccccc21	0	53.7	0	0	0	0	0	0
Cc1nc(SCCC(C)C)c([N+](=O)[O-])[nH]1	0	93.8	0	0	0	0	0	0
COc1ccc(N=Cc2oc3ccc4ccccc4c3c2O)cc1	0	60	0	0	0	0	0	0
COCCNC(=O)c1ccc(-c2cn[nH]c2)c2ccoc12	0	68	0	0	0	0	0	0
O=C(O)Cc1ccccc1C(=O)O	0	0	0	0	0	0	-	-
SMILES	MBD2 inh	DNMT1 block	PG9 Ab binder	LEDGF integ inh	rCAG RNA binder	UHRF1 MBD2 ctr	DNMT1 confirm	DNMT1 interf	others
Cc1ccccc1NC(=O)NC1(C(=O)N2CCN(C)CC2)CCCCC1	0	0	0	0	0	0	-	-
Cc1c(NC(=O)C2CCCN(S(=O)(=O)c3cccc4ccccc34)C2)c(=O)n(-c2ccccc2)n1C (stereo not given)	0	-	-	0	0	0	-	-
COc1ccc(C)cc1NC(=O)CN1C(=O)COc2ccc(S(=O)(=O)N3CCC(C)CC3)cc21	0	0	0	0	0	0	-	-
C#CCN(C[C@@H]1[C@@H](OC(=O)NCC2CCCCC2)[C@@H](OC(=O)NCC2CCCCC2)CN(C(=O)OC(C)C)N1C(=O)OC(C)C)S(=O)(=O)c1ccc(C)cc1	0	0	0	0	0	0	-	-
CCn1c(SCC(=O)Nc2cc(F)ccc2C)nnc1-c1ccccc1O	0	55.7	0	0	0	0	0	0
CCN(CC)C(=O)c1nc(-c2cccc3ccccc23)no1	0	0	0	0	0	0	-	-
Cn1cc(/C=C/c2cc[n+](C)cc2)c2cc(F)ccc21	-	60	-	-	-	-	56	53
COc1cc(-n2c(=O)c3ccccc3n(CC(=O)c3ccc(Br)cc3)c2=O)cc(OC)c1OC	0	0	0	0	0	0	-	-
CSc1ccc(Cl)c(C(=O)N2CCOc3ccccc32)c1	0	0	0	0	0	0	-	-
CSCCC(NC(=O)c1ccccc1Cl)C(=O)NCC1COc2ccccc2O1 (stereo not given)	0	0	0	0	0	0	-	-
NC(=O)CC(NC(=O)Cc1ccc(Br)cc1)c1ccc(NCCc2ccc(F)cc2)c([N+](=O)[O-])c1 (stereo not given)	0	53	0	0	0	0	0	0
O=C(O)c1cccc(-n2cccc2/C=C2\SC(=O)N(Cc3ccccc3F)C2=O)c1	0	91	0	0	0	0	0	0
C#Cc1ccc([C@@H]2C=C(C(=O)NCc3ccccc3)O[C@H](OCCCCO)C2)cc1	0	54	0	0	0	0	0	0
CNC(=O)C1CN(C(=O)c2cccc(S(=O)(=O)N3c4ccccc4CC3C)c2)c2ccccc2O1 (stereo not given)	0	0	0	0	0	0	-	-
CC1(C(=O)NS(=O)(=O)c2ccc(Cl)s2)CCN1C(=O)C1CCCCC1 (stereo not given)	0	0	0	0	0	0	-	-
O=[N+]([O-])c1ccc(/C=N/Nc2nc(N3CCCCC3)nc(N3CCCCC3)n2)cc1	0	0	0	0	0	0	-	-
CC1(C)CC(=O)C(C=NCC2CCNCC2)=C(O)C1	0	0	0	0	0	0	-	-
CCc1noc(C)c1C(=O)OCC(=O)NC(=O)c1ccccc1	0	0	0	0	0	0	-	-
Nc1c(C(=O)NCc2ccccc2)c2nc3ccccc3nc2n1-c1ccc2c(c1)OCO2	0	56	0	0	0	0	0	0
Cc1cccc(Nc2nnc(SCC(=O)NC(=O)Nc3ccc4c(c3)OCCO4)s2)c1	0	50	0	0	0	0	0	0
Cc1ccc(CN2C(=O)N/C(=C\c3ccc(-c4ccc(C(=O)O)cc4C)o3)C2=O)cc1	0	126	0	0	0	0	0	0
COc1ccc(-n2c(SCC(=O)Nc3nccs3)nnc2-c2ccc(Cl)cc2)cc1	0	0	0	0	0	0	-	-
O=C(/C=C/c1ccco1)NC(=S)Nc1cc(-c2nc3ccccc3s2)ccc1Cl	0	98	0	0	46	0	0	0
COc1ccc2[nH]c(C(=O)NCc3ccccc3)c(C)c2c1	0	70	0	0	0	0	0	0
